Assay [1] in a line: qHTS profiling of the MIPE4 collection as inhibitors of Plasmodium falciparum (3D7) proliferation (AID 743344).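 Note: scaled between DMSO vehicle wells and 0.29 µM artemisinin as full inhibition.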 The settings on record: P. falciparum 3D7 in erythrocytes, SYBR Green DNA fluorescence, 72 h. In outline: (§1)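 Erythrocytes infected with P. falciparum (0.3% parasitemia, 2.5% hematocrit) incubated with compounds 72 h at 37 C, 5% CO2. Lysis with saponin/Triton buffer containing SYBR Green I, overnight at room temperature in the dark; DNA fluorescence (485/535 nm) normalised to 0.29 uM artemisinin and DMSO.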
For orientation: In qHTS, concentration-response curves come from the screen itself.

The nature of assay [2]: qHTS profiling of the MIPE4 collection as inhibitors of Plasmodium falciparum (DD2) proliferation (AID 743345). The settings on record: P. falciparum Dd2 in erythrocytes, SYBR Green DNA, 72 h; at 28.5 µM unless noted. In outline: as §1
Assay [3] is described as follows: qHTS profiling of the MIPE4 collection as inhibitors of Plasmodium falciparum (DD2) proliferation (Rep 2) (AID 743346). The settings on record: P. falciparum Dd2 in erythrocytes, SYBR Green DNA, 72 h. In outline:
as §1

Assay [4] can be described thus: qHTS profiling of the MIPE4 collection as inhibitors of Plasmodium falciparum (HB3) proliferation (AID 743347).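 Note: plate controls were DMSO vehicle wells for no effect and artemisinin wells for full effect.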 The settings on record: P. falciparum HB3 in erythrocytes, SYBR Green DNA, 72 h; at 28.5 µM unless noted. In outline: as §1
Assay [5] can be described thus: High-throughput drug toxicity screening in the BPDCN cell line Gen2.2 (AID 1224824).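 Note: cells exposed to compounds for 48 h before reading.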 The settings on record: Gen2.2 BPDCN cells; at 45.8 µM (top of the series) unless noted. In outline: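 CellTiter-Glo luminescence after 48 h compound exposure of Gen2.2 cells; percent activity set with DMSO as 100% and bortezomib (9.2 uM final) as 0%. Cells seeded at 500 per well, RPMI + 10% FBS, 37 °C.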

The nature of assay [6]: qHTS Assay for Identifying Gametocytocidal Compounds (AID 743244; active = well fitted curve in the direction sought with a large enough effect; an effect the other way counts as inactive or inconclusive; note: potency is the fitted concentration of half-maximal effect;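 for max response: % is set by controls: 0 for no effect and ±100 for the full control effect; actives lower the fluorescent signal which means gametocytes are killed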). The settings on record: P. falciparum 3D7 stage III-V gametocytes, alamarBlue, 72 h; max response: stronger effect = lower value. In outline: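 Fluorescence at Ex 525/Em 598 nm, recorded 24 h after alamarBlue addition, reports residual metabolic activity of 3D7 gametocytes (stages III–V) following 72 h compound exposure at 37 °C, 5% CO2.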

Assay [7] in a line: qHTS profiling for inhibitors of Plasmodium falciparum (DD2) proliferation (AID 743323). The settings on record: lower = more inhibition; at 28.7 µM (top of the series) unless noted. In outline: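 SYBR Green fluorescence (ex 485, em 535 nm) of lysed cultures gives parasite DNA content; wells normalized to artemisinin (0.29 uM) and DMSO controls. Infected red cells: 0.3% parasitemia, 2.5% hematocrit, 72 h, 37 C.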

Assay [8] is described as follows: qHTS profiling for inhibitors of Plasmodium falciparum (HB3) proliferation (AID 743324; active = well fitted curve in the direction sought with a large enough effect; an effect the other way counts as inactive or inconclusive;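 note: 100% = DMSO vehicle wells and 0% = artemisinin-treated control wells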). The settings on record: Plasmodium falciparum HB3 blood-stage proliferation; at 28.7 µM (top of the series) unless noted. In outline: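 P. falciparum HB3 grown in erythrocytes (0.3% parasitemia, 2.5% hematocrit final) with compound for 72 h at 37 C, 5% CO2. Parasite DNA detected by SYBR Green after saponin/triton lysis overnight; normalized to 0.29 uM artemisinin and DMSO.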

The mark [9] stands for this setting: at 28.5 µM unless noted.

“And” between values parts separate entries of the source, which are not always exact repeats. Equal values may be shown once. Inconclusive results are not listed. The source made the active and inactive calls. Unless noted, the rule behind the calls is not given here.

On to `CN1CCC(=C2c3ccccc3CCc3sccc32)CC1`, for which the parasite growth, % of DMSO control in assay [1] (setting [9]) stood at 8.53%. In assay [2], this compound yielded a parasite growth remaining, % of DMSO control (lower = more inhibition) of 50.7%. For the same compound, in assay [3] (setting [9]), the parasite growth, % of control (lower = inhibition) came out at 14.9%. Further, the growth, % of control in assay [4] came out at 8.17%. Besides, in assay [5], the cell viability, % of control (lower = more cytotoxic) was 93.1%.

As to `N=C(N=C(N)N)N1CCOCC1`, the max response in assay [6] was 0.738% (inactive). This compound also gave a parasite growth, % of DMSO control in assay [1] (setting [9]) of 106%. Moreover, in assay [3] (setting [9]), the parasite growth, % of control (lower = inhibition) was 93.1%. In assay [4], this compound came in with a growth, % of control of 101%. In assay [5], the cell viability, % of control (lower = more cytotoxic) was determined as 139%.

As to `Cn1c(NCCN(CCO)CCCc2ccc([N+](=O)[O-])cc2)cc(=O)n(C)c1=O`, the max response in assay [6] is 4.58% (inactive). In addition, the parasite growth, % of DMSO control in assay [1] (setting [9]) came out at 5.83%. In addition, the parasite growth, % of control (lower = inhibition) in assay [3] (setting [9]) is 7.33%. In addition, the growth, % of control in assay [4] was found to be 9.64%. The cell viability, % of control (lower = more cytotoxic) in assay [5] is 108%.

The compound `Cc1cc(C2CCCCC2)n(O)c(=O)c1` displayed an activity, percent of control in assay [7] of 0.27%. Moreover, the remaining proliferation (% of control), lower = more inhibition in assay [8] was -0.0898%. Also, the parasite growth, % of DMSO control in assay [1] (setting [9]) is 6.27%. This compound also registered a parasite growth remaining, % of DMSO control (lower = more inhibition) in assay [2] of 7.36%. Moreover, the parasite growth, % of control (lower = inhibition) in assay [3] (setting [9]) came to 17.5%. The compound also returned a growth, % of control in assay [4] of 9.38%. In addition, the cell viability, % of control (lower = more cytotoxic) in assay [5] amounted to 17%.

Take `CCCCN(CCCC)CCC(O)c1cc2c(Cl)cc(Cl)cc2c2cc(C(F)(F)F)ccc12` (stereo unspecified): the activity, percent of control in assay [7] worked out at 0.468% [at 9.63 µM]. Further, in assay [8], the remaining proliferation (% of control), lower = more inhibition was found to be 0.576% [at 9.63 µM]. Besides, the parasite growth, % of DMSO control amounted to 7.84% in assay [1] (at 9.64 µM (top of the series)) and 7.96% in assay [1] (at 28.5 µM). The values for the parasite growth, % of control (lower = inhibition) in assay [3] (at 9.64 µM (top of the series)) and in assay [3] (at 28.5 µM) were 11% and 10.3%, respectively. For the same compound, in assay [5], the cell viability, % of control (lower = more cytotoxic) worked out at 34.8%.

Turning to `Oc1ccc2ccccc2c1SSc1c(O)ccc2ccccc12`, the Potency in assay [6] is 3.55 µM (active). In assay [1] (setting [9]), this compound registered a parasite growth, % of DMSO control of 6.56%. In assay [3] (setting [9]), this compound showed a parasite growth, % of control (lower = inhibition) of 30.4%. Besides, the growth, % of control in assay [4] amounted to 9.78%. In assay [5], the cell viability, % of control (lower = more cytotoxic) worked out at 2.05%.

As to `COCCCN1CCC(NC(=O)c2cc(Cl)c(N)c3c2OCC3)CC1`, the parasite growth, % of DMSO control in assay [1] (setting [9]) was 28.3%. In assay [3] (setting [9]), the parasite growth, % of control (lower = inhibition) is 38%. In assay [4], this compound returned a growth, % of control of 15.7%. Also, the cell viability, % of control (lower = more cytotoxic) in assay [5] came out at 418%.

`CC1=C(C)C(=O)C(C(CCCCCC(=O)O)c2ccccc2)=C(C)C1=O` (stereo unspecified): the max response in assay [6] is -7.88% (inactive). The same compound came in with a parasite growth, % of DMSO control in assay [1] (setting [9]) of 50.6%. In addition, the parasite growth remaining, % of DMSO control (lower = more inhibition) in assay [2] stood at 87.9%. This compound came in with a parasite growth, % of control (lower = inhibition) in assay [3] (setting [9]) of 46%. The compound also gave a growth, % of control in assay [4] of 74.4%. For the same compound, the cell viability, % of control (lower = more cytotoxic) in assay [5] was 195%.

With `CC1Cc2ccccc2N1NC(=O)c1ccc(Cl)c(S(N)(=O)=O)c1` (stereo unspecified), in assay [6], the max response is 1.41% (inactive) and -0.446% (inactive). Further, in assay [4], the growth, % of control was 48.2%. Besides, the cell viability, % of control (lower = more cytotoxic) in assay [5] was determined as 106%.

For `Oc1ccc(-c2nc(-c3ccc(F)cc3)c(-c3ccncc3)[nH]2)cc1`, the max response in assay [6] was 19.1% (inactive). This compound yielded a parasite growth, % of DMSO control in assay [1] (setting [9]) of 37%. In assay [3] (setting [9]), this compound had a parasite growth, % of control (lower = inhibition) of 35.5%. For the same compound, the cell viability, % of control (lower = more cytotoxic) in assay [5] turned out to be 136%.

Take `O=C(O)c1cccc(-c2noc(-c3ccccc3F)n2)c1`: the max response in assay [6] was -7.05% (inactive). In addition, the parasite growth, % of DMSO control in assay [1] (setting [9]) amounted to 93.9%. Further, the parasite growth, % of control (lower = inhibition) in assay [3] (setting [9]) is 41.6%. In assay [4], the growth, % of control worked out at 99.8%. Also, the cell viability, % of control (lower = more cytotoxic) in assay [5] amounted to 41.1%.

In assay [1] (setting [9]), `CCN(CC)CCOc1ccc(Cc2ccccc2)cc1` returned a parasite growth, % of DMSO control of 58.8%. The compound also yielded a parasite growth remaining, % of DMSO control (lower = more inhibition) in assay [2] of 74.1%. Further, the parasite growth, % of control (lower = inhibition) in assay [3] (setting [9]) is 36.4%. For the same compound, the cell viability, % of control (lower = more cytotoxic) in assay [5] is 158%.

As to `Cc1cc2cc3c(C)cc(=O)oc3c(C)c2o1`, in assay [6], the max response was 13.8% (inactive). In assay [1] (setting [9]), the parasite growth, % of DMSO control is 93%. In assay [3] (setting [9]), this compound gave a parasite growth, % of control (lower = inhibition) of 91.1%. In addition, the cell viability, % of control (lower = more cytotoxic) in assay [5] was 16.3%.

For the compound `Cc1cccc(CN2CCN(C(c3ccccc3)c3ccc(Cl)cc3)CC2)c1` (stereo unspecified), in assay [6], the max response was 0.914% (inactive). In assay [1] (setting [9]), this compound had a parasite growth, % of DMSO control of 6.23%. The parasite growth, % of control (lower = inhibition) in assay [3] (setting [9]) came to 22.6%. This compound registered a growth, % of control in assay [4] of 9.08%. For the same compound, the cell viability, % of control (lower = more cytotoxic) in assay [5] was 156%.

In turn, `Cc1nc(Nc2ncc(C(=O)Nc3c(C)cccc3Cl)s2)cc(N2CCN(CCO)CC2)n1` had an activity, percent of control in assay [7] of 71.4%. The remaining proliferation (% of control), lower = more inhibition in assay [8] was 34.2%. This compound gave a parasite growth, % of DMSO control in assay [1] (setting [9]) of 13.5%. This compound also gave a parasite growth remaining, % of DMSO control (lower = more inhibition) in assay [2] of 65.3%. The parasite growth, % of control (lower = inhibition) in assay [3] (setting [9]) was 17.6%. The compound also displayed a growth, % of control in assay [4] of 3.03%. For the same compound, the cell viability, % of control (lower = more cytotoxic) in assay [5] was 74.9%.

These data come from PubChem BioAssay (NCATS).
